# Source: the supplement of paper PMC8728848
# The sample as a whole holds a higher share of the strongest signals than the screen did.
# Experiments:
# Experiment in all cases: glycan array binding signal (z-score within array); higher = stronger binding
# Conditions in all cases: glycan notation: IUPAC condensed, linker removed
# [1] = molecular target: Fuc(a1-2)Gal(b1-4)Glc
# Outline: (§1)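 Glycan array data were curated from 3228 arrays in the Consortium for Functional Glycomics database and kept only where the protein sequence was available. Glycan names were converted to IUPAC-condensed notation, and columns mapping to the same glycan were averaged. The binding signal is a within-array Z-score, averaged across arrays of the same protein sequence at different concentrations or buffers and across linkers. Negative Z-scores can be read as non-binding.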
# [2] = molecular target: Fuc(a1-2)Gal(b1-4)GlcNAc(b1-2)[Fuc(a1-2)Gal(b1-4)GlcNAc(b1-4)]Man(a1-3)[Fuc(a1-2)Gal(b1-4)GlcNAc(b1-2)Man(a1-6)]Man(b1-4)GlcNAc(b1-4)GlcNAc
# Outline: as §1
# [3] = molecular target: Fuc(a1-2)Gal(b1-4)GlcNAc(b1-3)[Fuc(a1-2)Gal(b1-4)GlcNAc(b1-6)]GalNAc
# Outline: as §1
# [4] = molecular target: Fuc(a1-2)[Gal(a1-3)]Gal(b1-4)[Fuc(a1-3)]Glc
# Outline: as §1
# [5] = molecular target: Fuc(a1-2)[Gal(a1-3)]Gal(b1-4)[Fuc(a1-3)]GlcNAc(b1-3)GalNAc
# Outline: as §1
# [6] = molecular target: Fuc(a1-2)[Gal(a1-4)]Gal(b1-4)GlcNAc
# Outline: as §1
# [7] = molecular target: Fuc(a1-2)[GalNAc(a1-3)]Gal
# Outline: as §1
# [8] = molecular target: Fuc(a1-2)[GalNAc(a1-3)]Gal(b1-3)GlcNAc(b1-3)GalNAc
# Outline: as §1
# [9] = molecular target: Fuc(a1-2)[GalNAc(a1-3)]Gal(b1-4)GlcNAc
# Outline: as §1
# [10] = molecular target: Fuc(a1-2)[GalNAc(a1-3)]Gal(b1-4)GlcNAc(b1-3)Gal(b1-4)GlcNAc(b1-3)Gal(b1-4)GlcNAc
# Outline: as §1
# [11] = molecular target: Fuc(a1-2)[GalNAc(a1-3)]Gal(b1-4)GlcNAc(b1-3)GalNAc
# Outline: as §1
# [12] = molecular target: Fuc(a1-2)[GalNAc(a1-3)]Gal(b1-4)[Fuc(a1-3)]GlcNAc
# Outline: as §1
# [13] = molecular target: Fuc(a1-3)GlcNAc
# Outline: as §1
# [14] = molecular target: Fuc(a1-3)[Gal(b1-4)]GlcNAc(b1-6)GalNAc
# Outline: as §1
# [15] = molecular target: Fuc(a1-3)[Gal3S(b1-4)]GlcNAc
# Outline: as §1
# [16] = molecular target: Gal(a1-4)Gal(b1-4)GlcNAc(b1-3)Gal(b1-4)Glc
# Outline: as §1
# [17] = molecular target: Gal(b1-3)GlcNAc(b1-3)GalNAc
# Outline: as §1
# [18] = molecular target: Gal(b1-3)GlcNAc(b1-6)Gal(b1-4)GlcNAc
# Outline: as §1
# [19] = molecular target: Gal(b1-3)[Fuc(a1-4)]GlcNAc(b1-3)Gal(b1-4)GlcNAc
# Outline: as §1
# [20] = molecular target: Gal(b1-3)[Neu5Ac(a2-6)]GalNAc
# Outline: as §1
# [21] = molecular target: Gal(b1-4)GlcNAc(b1-3)Gal(b1-3)GalNAc
# Outline: as §1
# [22] = molecular target: Gal(b1-4)GlcNAc(b1-3)Gal(b1-4)GlcNAc(b1-2)Man(a1-3)[Gal(b1-4)GlcNAc(b1-3)Gal(b1-4)GlcNAc(b1-2)Man(a1-6)]Man(b1-4)GlcNAc(b1-4)[Fuc(a1-6)]GlcNAc
# Outline: as §1
# [23] = molecular target: Gal(b1-4)GlcNAc(b1-3)Gal(b1-4)GlcNAc(b1-2)[Gal(b1-4)GlcNAc(b1-3)Gal(b1-4)GlcNAc(b1-6)]Man(a1-6)[Gal(b1-4)GlcNAc(b1-3)Gal(b1-4)GlcNAc(b1-2)Man(a1-3)]Man(b1-4)GlcNAc(b1-4)GlcNAc
# Outline: as §1
# [24] = molecular target: Gal(b1-4)GlcNAc(b1-3)Gal(b1-4)GlcNAc(b1-3)Gal(b1-4)GlcNAc(b1-3)Gal(b1-4)GlcNAc(b1-2)Man(a1-3)[Gal(b1-4)GlcNAc(b1-3)Gal(b1-4)GlcNAc(b1-3)Gal(b1-4)GlcNAc(b1-3)Gal(b1-4)GlcNAc(b1-2)Man(a1-6)]Man(b1-4)GlcNAc(b1-4)[Fuc(a1-6)]GlcNAc
# Outline: as §1
# [25] = molecular target: Gal(b1-4)GlcNAc(b1-3)Gal(b1-4)GlcNAc(b1-3)Gal(b1-4)GlcNAc(b1-3)Gal(b1-4)GlcNAc(b1-3)Gal(b1-4)GlcNAc(b1-2)Man(a1-3)[Gal(b1-4)GlcNAc(b1-3)Gal(b1-4)GlcNAc(b1-3)Gal(b1-4)GlcNAc(b1-3)Gal(b1-4)GlcNAc(b1-3)Gal(b1-4)GlcNAc(b1-2)Man(a1-6)]Man(b1-4)GlcNAc(b1-4)[Fuc(a1-6)]GlcNAc
# Outline: as §1
# [26] = molecular target: Gal(b1-4)GlcNAc(b1-6)[Gal(b1-3)]GalNAc
# Outline: as §1
# [27] = molecular target: Gal3S(b1-3)GlcNAc
# Outline: as §1
# [28] = molecular target: Gal3S(b1-4)[Fuc(a1-3)]Glc6S
# Outline: as §1
# [29] = molecular target: Gal3S6S(b1-4)GlcNAc
# Outline: as §1
# [30] = molecular target: GlcNAc(b1-3)Gal(b1-4)GlcNAc(b1-3)Gal(b1-4)GlcNAc(b1-3)Gal(b1-4)GlcNAc(b1-3)Gal(b1-4)GlcNAc(b1-2)Man(a1-3)[GlcNAc(b1-3)Gal(b1-4)GlcNAc(b1-3)Gal(b1-4)GlcNAc(b1-3)Gal(b1-4)GlcNAc(b1-3)Gal(b1-4)GlcNAc(b1-2)Man(a1-6)]Man(b1-4)GlcNAc(b1-4)[Fuc(a1-6)]GlcNAc
# Outline: as §1
# [31] = molecular target: GlcNAc(b1-3)Gal(b1-4)GlcNAc(b1-6)[Gal(b1-3)]GalNAc
# Outline: as §1
# [32] = molecular target: GlcNAc(b1-3)[GlcNAc(b1-6)]GalNAc
# Outline: as §1
# [33] = molecular target: Kdn(a2-6)Gal(b1-4)GlcNAc
# Outline: as §1
# [34] = molecular target: Man(a1-2)Man(a1-3)[Man(a1-2)Man(a1-6)]Man
# Outline: as §1
# [35] = molecular target: Man(a1-2)Man(a1-6)[Man(a1-3)]Man(a1-6)[Man(a1-2)Man(a1-2)Man(a1-3)]Man
# Outline: as §1
# [36] = molecular target: Neu5Ac(a2-3)Gal(b1-3)GlcNAc(b1-3)Gal(b1-3)GlcNAc
# Outline: as §1
# [37] = molecular target: Neu5Ac(a2-3)Gal(b1-3)GlcNAc(b1-3)GalNAc
# Outline: as §1
# [38] = molecular target: Neu5Ac(a2-3)Gal(b1-3)GlcNAc(b1-4)Gal(b1-4)Glc
# Outline: as §1
# [39] = molecular target: Neu5Ac(a2-3)Gal(b1-4)GlcNAc(b1-3)Gal(b1-4)GlcNAc
# Outline: as §1
# [40] = molecular target: Neu5Ac(a2-3)Gal(b1-4)GlcNAc(b1-3)Gal(b1-4)GlcNAc(b1-3)Gal(b1-4)GlcNAc(b1-2)Man(a1-3)[Neu5Ac(a2-3)Gal(b1-4)GlcNAc(b1-3)Gal(b1-4)GlcNAc(b1-3)Gal(b1-4)GlcNAc(b1-2)Man(a1-6)]GalNAc
# Outline: as §1
# [41] = molecular target: Neu5Ac(a2-3)Gal(b1-4)[Fuc(a1-3)]GlcNAc(b1-3)GalNAc
# Outline: as §1
# [42] = molecular target: Neu5Ac(a2-6)Gal(b1-4)GlcNAc(b1-2)Man(a1-3)Man(b1-4)GlcNAc(b1-4)GlcNAc
# Outline: as §1
# [43] = molecular target: Neu5Ac(a2-6)Gal(b1-4)GlcNAc(b1-2)[Neu5Ac(a2-6)Gal(b1-4)GlcNAc(b1-6)]Man(a1-6)[Neu5Ac(a2-6)Gal(b1-4)GlcNAc(b1-2)Man(a1-3)][GlcNAc(b1-4)]Man(b1-4)GlcNAc(b1-4)GlcNAc
# Outline: as §1
# [44] = molecular target: Neu5Ac(a2-6)GalNAc
# Outline: as §1
# [45] = molecular target: Neu5Ac(a2-8)Neu5Ac(a2-3)Gal(b1-4)Glc
# Outline: as §1
# [46] = molecular target: Neu5Ac(a2-8)Neu5Ac(a2-3)Gal(b1-4)GlcNAc
# Outline: as §1
# [47] = molecular target: Neu5Ac(a2-8)Neu5Ac(a2-8)Neu5Ac(a2-3)[Gal(b1-3)GalNAc(b1-4)]Gal(b1-4)Glc
# Outline: as §1
# [48] = molecular target: Neu5Ac9Ac(a2-6)Gal(b1-4)GlcNAc
# Outline: as §1
# [49] = molecular target: Neu5Gc(a2-8)Neu5Ac(a2-3)Gal(b1-4)GlcNAc
# Outline: as §1
binder,measurement,setting,value
"CD4 (Rattus norvegicus), P05540 (protein) MCRGFSFRHLLPLLLLQLSKLLVVTQGSTSITAYKSEGESAEFSFPLNLGEESLQGELRWKAEKAPSSQSWITFSLKNQKVSVQKSTSNPKFQLSETLPLTLQIPQVSLQFAGSGNLTLTLDRGILYQEVNLVVMKVTQPDSNTLTCEVMGPTSPKMRLILKQENQEARVSRQEKVIQVQAPEAGVWQCLLSEGEEVKMDSKIQVLSKGLNSGGGSGGGTGGGDLAPQMLRELQETNAALQDVRELLRQQVKEITFLKNTVMECDACGLDRNLPPLAPLGPHPETLVKVKDAEDQLGARVGYIELDLNSGKILESFRPEERFPMMSTFKVLLCGAVLSRIDAGQEQLGRRIHYSQNDLVEYSPVTEKHLTDGMTVRELCSAAITMSDNTAANLLLTTIGGPKELTAFLHNMGDHVTRLDRWEPELNEAIPNDERDTTMPVAMATTLRKLLTGELLTLASRQQLIDWMEADKVAGPLLRSALPAGWFIADKSGAGERGSRGIIAALGPDGKPSRIVVIYTTGSQATMDERNRQIAEIGASLIKHW",glycan array binding signal (z-score),[1],1.27
same,glycan array binding signal (z-score),[2],1.76
same,glycan array binding signal (z-score),[3],-0.242
same,glycan array binding signal (z-score),[4],0.448
same,glycan array binding signal (z-score),[5],-0.228
same,glycan array binding signal (z-score),[6],1.9
same,glycan array binding signal (z-score),[7],-0.738
same,glycan array binding signal (z-score),[8],2.41
same,glycan array binding signal (z-score),[9],-0.98
same,glycan array binding signal (z-score),[10],3.72
same,glycan array binding signal (z-score),[11],-0.665
same,glycan array binding signal (z-score),[12],2.67
same,glycan array binding signal (z-score),[13],-1.59
same,glycan array binding signal (z-score),[14],0.46
same,glycan array binding signal (z-score),[15],-0.413
same,glycan array binding signal (z-score),[16],3.31
same,glycan array binding signal (z-score),[17],0.109
same,glycan array binding signal (z-score),[18],-1.04
same,glycan array binding signal (z-score),[19],-0.072
same,glycan array binding signal (z-score),[20],-1.09
same,glycan array binding signal (z-score),[21],3.12
same,glycan array binding signal (z-score),[22],2.88
same,glycan array binding signal (z-score),[23],2.6
same,glycan array binding signal (z-score),[24],2.6
same,glycan array binding signal (z-score),[25],2.8
same,glycan array binding signal (z-score),[26],-1.17
same,glycan array binding signal (z-score),[27],-0.868
same,glycan array binding signal (z-score),[28],3.99
same,glycan array binding signal (z-score),[29],-0.623
same,glycan array binding signal (z-score),[30],-0.266
same,glycan array binding signal (z-score),[31],-0.267
same,glycan array binding signal (z-score),[32],-0.65
same,glycan array binding signal (z-score),[33],-1.16
same,glycan array binding signal (z-score),[34],-0.568
same,glycan array binding signal (z-score),[35],1.05
same,glycan array binding signal (z-score),[36],0.207
same,glycan array binding signal (z-score),[37],-0.719
same,glycan array binding signal (z-score),[38],-1.28
same,glycan array binding signal (z-score),[39],-1.14
same,glycan array binding signal (z-score),[40],3.17
same,glycan array binding signal (z-score),[41],2.77
same,glycan array binding signal (z-score),[42],0.03
same,glycan array binding signal (z-score),[43],-1.55
same,glycan array binding signal (z-score),[44],-0.467
same,glycan array binding signal (z-score),[45],-0.183
same,glycan array binding signal (z-score),[46],0.265
same,glycan array binding signal (z-score),[47],0.105
same,glycan array binding signal (z-score),[48],0.028
same,glycan array binding signal (z-score),[49],-0.129
